# High-throughput results: PubChem BioAssay, National Center for Advancing Translational Sciences (NCATS)
# Luciferase inh: blocks Photinus pyralis firefly luciferase activity | P08659 | purified firefly luciferase, luminescence, 8 min | Potency, µM (doses to about 57.1 µM), for the others: top-dose activity change, negative = inhibition, usual class: inhibitors | 72,000 compounds, 2.2% hits; further: on the % scale 0 is the no-effect control and ±100 the full control effect; nearly all actives have a fitted effect of over 40% in size
#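 Firefly luciferase (PKLight detection mix) with 10 uM ATP in pH 7.2 imidazole buffer (KCl, MgCl2, Tween 20, BSA). Compounds tested across a concentration series (qHTS). Luminescence read after 8 min at ambient temperature.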
# ERK AVP inh: blocks ERK signaling stimulated by vasopressin; Potency, µM (series often up to 57.5 µM), without a hit: at the top dose activity, negative = inhibition, most hits filed as inhibitors; 72,000 compounds, 0.99% hits; AID 995; HEK293-V1b, vasopressin-stimulated pERK AlphaScreen; further: on the % scale 0 is the no-effect control and ±100 the full control effect; nearly all actives have a fitted effect of over 55% in size
#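 qHTS, compounds titrated on V1b-expressing HEK293 cells. Preincubation 30 min at 37C, vasopressin 25 nM for 5 min, lysis 10 min, bead incubation 5 hr at room temperature.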
# GBA activity: human lysosomal glucosylceramidase modulation | P04062 | purified enzyme, resorufin glucoside fluorescence (screen aimed at inhibitors), 20 min | Potency, µM | 48,000 compounds, 1.1% hits; in the data active means potency below about 15 µM; inconclusive means mostly about 16 µM to 33 µM;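 further: the screen sought inhibitors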
# Target sequence (P04062 whole entry, looked up): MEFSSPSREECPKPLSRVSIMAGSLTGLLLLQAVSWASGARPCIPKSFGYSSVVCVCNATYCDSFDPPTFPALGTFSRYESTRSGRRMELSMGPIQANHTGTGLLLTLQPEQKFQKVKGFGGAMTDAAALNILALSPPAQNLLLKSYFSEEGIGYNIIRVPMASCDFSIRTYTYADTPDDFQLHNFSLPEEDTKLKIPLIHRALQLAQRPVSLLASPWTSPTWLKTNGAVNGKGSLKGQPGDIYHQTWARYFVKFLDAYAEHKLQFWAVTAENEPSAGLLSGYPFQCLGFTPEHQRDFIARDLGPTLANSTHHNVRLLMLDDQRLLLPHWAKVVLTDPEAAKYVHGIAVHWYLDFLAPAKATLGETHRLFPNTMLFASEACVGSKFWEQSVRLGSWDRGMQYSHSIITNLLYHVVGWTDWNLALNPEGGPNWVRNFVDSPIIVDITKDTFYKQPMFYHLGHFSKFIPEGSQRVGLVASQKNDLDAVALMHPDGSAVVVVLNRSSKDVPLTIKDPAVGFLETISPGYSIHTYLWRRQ
#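 Normal human glucocerebrosidase (0.2 nM final) was assayed with resorufin β-D-glucopyranoside (30 uM final) in 50mM citric acid/KH2PO4, 10mM sodium taurocholate, 0.01% tween-20, pH 5.9. Compounds were titrated; fluorescence (Ex 548, Em 600) read after 20 min at RT.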
# PK Bst: modulators of Bacillus stearothermophilus pyruvate kinase; purified pyruvate kinase, luminescence ATP production; ribose 5-phosphate activator present at AC10; Potency, µM; 51,000 compounds, 1.2% hits; AID 361; in the data active means potency below about 11 µM; inconclusive means mostly about 12 µM to 25 µM;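 the screen sought inhibitors and activators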;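 further: scaled between full activation by ribose 5 phosphate and full inhibition by luteolin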
# Numbers without * were called inactive; i = inactive; ? = inconclusive; . = not tested or not shown; ! = a repeat was not active; [ ] = remark or other dose. This is a sample that favours compounds with a hit; in the whole collection about 3.9% have one here. Unless noted, the call rests on the fitted dose curve; in most records, active means well fitted curve in the direction sought with a large enough effect; inconclusive means small, poorly fitted or top-dose-only effect, or another doubt; inactive means no such curve, though single readings can be large; an effect the other way counts as inactive or inconclusive. Potency means the concentration at half of the fitted maximal effect.
SMILES,Luciferase inh,ERK AVP inh,GBA activity,PK Bst
Clc1ccccc1OCc1nc(-c2ccccn2)no1,10µM*,7%,>77,i
O=C(O)CC(NC(=O)c1ccccc1NC(=O)c1ccccc1)C(=O)O (centres undefined),-6%,-19%,.,.
O=C(O)c1ccc(NS(=O)(=O)Cc2ccccc2)cc1,3%[11.4 µM],0%[11.5 µM],.,.
Cc1noc(C)c1CSc1nc2[nH]ncc2c(=O)n1-c1ccccc1,-2%,13µM*,>77,>57
O=C(Nc1ccccc1)Nc1cccc2cccnc12,20µM*,-16%,>77,.
COc1cccc(N2CCN(C(=O)c3ccc4nc(N5CCCCC5)sc4c3)CC2)c1,-11%,25µM*,.,.
CCOc1ccccc1NC(=O)CC1Nc2ccccc2NC1=O (centres undefined),1%,-6%,>77,>57
CN(C)Cc1ccccc1-c1cc(Nc2ccccc2)ncn1,2%[2.29 µM],-17%,.,.
CN1CCN(S(=O)(=O)c2ccc(SCCOc3ccccc3)nc2)CC1,2%,25µM*,i,>57
CCOC(=O)c1sc(NC(=O)CSc2nncs2)c(C(=O)OCC)c1C,-36%,-2%,9.6*,>57
COc1cc2nc(N3CC=[N+](C(=O)c4ccco4)CC3)nc(N)c2cc1OC,0%,-15%,.,.
CCOc1ccc(Nc2cc(C)nc(-n3nc(C)cc3C)n2)cc1,1%,?,>77,6.3*
CC(=O)N1CCN(c2ccc(NCc3ccc4c(c3)OCO4)cc2)CC1,0%,-18%,?,>57
Cc1ccc(/C=N/c2sc3c(c2C#N)CCCCC3)o1,1%,?,?,>57
Oc1ccc(-c2nc(-c3ccc(F)cc3)c(-c3ccncc3)[nH]2)cc1,1.3µM*!,7.9µM*,.,.
COc1ccc(C2=NOC(C(=O)N3CCCc4ccccc43)C2)cc1 (centres undefined),16µM*,0%,>77,.
c1ccc(-c2cc3c(N4CCOCC4)ncnc3s2)cc1,-2%,20µM*,.,.
O=C(Nc1ccncc1)c1ccc2c(c1)OCCO2,?,-15%,.,.
C[N+]1(C)CCO[C@](O)(c2ccccc2)C1,3%[11.4 µM],15%[11.5 µM],.,.
O=c1c(-c2ccccc2)nc2cnc(Oc3ccccc3)nc2n1Cc1cccs1,0%[11.4 µM],9%,.,.
C=C/C(C)=C/[C@]1(C)SC(=O)C(C)=C1O,3%,18%,.,.
COc1ccc2c(c1)[n+]([O-])c(/C(C)=N/NC(N)=S)c(C)[n+]2[O-],-3%[11.4 µM],-15%[11.5 µM],.,.
COc1cccc(-c2nc(NCCNC(C)=O)c3ccccc3n2)c1,0%[2.29 µM],-4%,.,.
COc1cccc(C(=O)NCCn2ccc3ccccc32)c1,0%,.,.,.
c1ccc(OCCSc2nnc3sc4ccccc4n23)cc1,25µM*,8%,>77,?
SMILES,Luciferase inh,ERK AVP inh,GBA activity,PK Bst
C=CCn1cnc2c(c1=O)c1nc3ccccc3nc1n2/N=C/c1cccc(OC)c1,1%,-20%,i,.
c1ccc(CCc2nc(-c3ccccn3)no2)cc1,-22%,-3%,>77,>57
Cc1nc(N2CCOCC2)c2cc(-c3ccccc3)sc2n1,?,16µM*,.,?
Cc1ccc(NC(=O)c2noc3c2CCCCC3)cc1,13µM*,13%,>77,.
CSc1nc(N2CCOCC2)c2ccccc2n1,-2%,-15%,>77,>57
CCOC(=O)C1CCCN(C(=O)c2cc(Nc3ccc(OC)c(OC)c3)nc3ccccc23)C1 (centres undefined),16µM*,-28%,>77,i
CC(C)N(C)C,.,-15%,.,.
CCOC(=O)N1CCC(NC(=O)c2cc3c(-c4ccccc4F)nn(C)c3s2)CC1,-2%,5µM*,.,.
COC(=O)[C@H]1C[C@@H]1[C@H](NC(=O)c1cc(C)nn1C)c1ccccc1,.,-1%,.,.
COc1ccccc1C[C@@H](Cc1nc2ccccc2[nH]1)c1nc2ccccc2[nH]1,2%[11.4 µM],.,.,.
N#Cc1nc(-c2ccc(OCc3ccc(Cl)cc3)cc2)oc1NCc1cccnc1,-2%,?,>77,2.7*
O=C(Nc1cccc(-c2cn3ccsc3n2)c1)c1ccccc1,25µM*,?,>77,i
O=C(CSc1ncnc2c1oc1ccccc12)N1CCN(c2ccccc2)CC1,2%,1%,>77,>57
COc1ccc(NC(=O)c2ccc(-c3ccc(-c4noc(C)n4)cc3C)cc2)cc1N1CCN(C)CC1,-4%,13µM*!,.,.
COc1ccc(-c2nc(C#N)c(NCc3ccc(C)cc3)o2)cc1OC,-5%,?,>77,>57
FC(F)(F)c1cc(CN2CCC3(CCNCC3)CC2)cc(C(F)(F)F)c1,1%[11.4 µM],-9%,.,.
COc1ccc(O)c(C(=O)CC(=O)c2ccc(F)cc2)c1,25µM*,17%,.,.
O=C(c1ccc(N2CCOCC2)cc1)c1cccs1,10µM*,-6%,>77,?
N#Cc1cccc(NC(=O)Nc2cccs2)c1,-21%,15%,>77,.
CC[C@H]1C2=C3C(CC[C@H]4C(OCc5ccc(F)cc5C(F)(F)F)OC[C@](C)([C@@H]34)N(C(=O)OC(C)(C)C)C2)C(COC)C1COC (some centres undefined),.,10%,.,.
COc1ccc(Br)cc1CNC(=O)C1CCCN(S(C)(=O)=O)C1 (centres undefined),10µM*,-7%,>77,5.4*
C[C@@](N)(C(=O)O)c1ccc(P(=O)(O)O)cc1,0%,-9%,.,.
CCOc1ncccc1C(=O)OCC(=O)c1cc(C)n(Cc2ccco2)c1C,13µM*,6%,>77,?
CC1(C)Oc2ccc(NC(=O)C3COc4ccccc4O3)cc2O1 (centres undefined),13µM*,-6%,>77,?
COc1cccc(-c2nccc(NCCc3c[nH]c4ccc(OC)cc34)n2)c1,1%[2.29 µM],?,.,.
COC(=O)[C@@]1(Cc2ccc(F)cc2)[C@H]2c3cc(C(=O)N(C)C)n(CCc4ccc(O)c(O)c4)c3C[C@H]2CN1C(=O)c1ccccc1,.,3%,.,.
COc1ccc(CNc2ncnc3ccc(-c4ccccc4C#N)cc23)c(OC)c1,2%[2.29 µM],-14%,.,.
COc1ccccc1C(=O)Nc1cccc(-c2cn3ccsc3n2)c1,13µM*,-21%,>77,?
